Bioassay records deposited in PubChem BioAssay by several laboratories.
Rows were chosen to be rich in hits. Some 4.7% of all compounds tested hit in one or more screens of this group.
tim10-1 inh = inhibits growth of tim10-1 mutant yeast. S. cerevisiae tim10-1 ts strain growth, BacTiter-Glo, 24 h. inhibition, % at 20 µM. hit rate 2.2% among 330,000;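 active means inhibition of at least 40%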;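 further: mutant grown at 25 °C; 0% = DMSO wells with yeast and 100% = wells holding no yeast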
tim23-1 inh = inhibits growth of tim23-1 mutant yeast; S. cerevisiae tim23-1 growth, BacTiter-Glo luminescence, 24 h; inhibition, % at 20 µM; hit rate 1.3% among 330,000; AID 463212;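 active means growth inhibition of the mutant yeast at or above 50%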;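 further: temperature-sensitive mutant grown at 25 °C; plate controls were DMSO-treated mutant yeast for no effect and medium wells lacking yeast for full effect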
SKKanGAS inh = SKKanGAS growth inhibition. S. pyogenes SKKanGAS, kanamycin growth, BacTiter-Glo, 6 h. inhibition, % at 7.5 µM. hit rate 1.3% among 300,000;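 active means mean replicate score, as percent of positive control median, at least 50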;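 further: strain carries kanamycin resistance gene driven by streptokinase promoter and grows in 40 µg/ml kanamycin; loss of luminescence reflects streptokinase promoter inhibition or plain growth inhibition; 0% = median of DMSO wells and 100% = positive control at its reference dose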
PfHsp90 set2 = growth inhibition of yeast expressing Plasmodium Hsp90; hit rate 0.32% among 310,000; S. cerevisiae expressing PfHsp90, BacTiter-Glo ATP, 48 h; yeast lacking PDR1 and PDR3 efflux regulators; inhibition, % at 9.4 µM;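 active means every replicate shows inhibition above about 80%, whatever the replicate mean, limit read from the data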;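 further: 0% = DMSO neutral controls and 100% = 20 µM radicicol positive controls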
TIM10 inh = TIM10 yeast growth inhibition; S. cerevisiae TIM10 strain growth, BacTiter-Glo luminescence, 24 h; inhibition, % at 10 µM; hit rate 1.4% among 330,000; AID 463195;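 active means inhibition of 40% or more at the single tested concentration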;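 further: wild-type TIM10 isogenic control strain grown at permissive 25 °C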
EBI2 antag = blocks human EBI2 receptor beta-arrestin signaling; P32249; EBI2 beta-arrestin recruitment, luminescence, 7a,25-OHC stimulated; inhibition, % at 5 µM; hit rate 0.81% among 360,000; AID 651636; in the data active means inhibition above about 38%;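 further: enzyme fragment complementation signal reports receptor beta-arrestin coupling in cells; 0% = agonist plus DMSO wells and 100% = wells without agonist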
Target sequence (P32249 whole entry, looked up, the tested form may be a part): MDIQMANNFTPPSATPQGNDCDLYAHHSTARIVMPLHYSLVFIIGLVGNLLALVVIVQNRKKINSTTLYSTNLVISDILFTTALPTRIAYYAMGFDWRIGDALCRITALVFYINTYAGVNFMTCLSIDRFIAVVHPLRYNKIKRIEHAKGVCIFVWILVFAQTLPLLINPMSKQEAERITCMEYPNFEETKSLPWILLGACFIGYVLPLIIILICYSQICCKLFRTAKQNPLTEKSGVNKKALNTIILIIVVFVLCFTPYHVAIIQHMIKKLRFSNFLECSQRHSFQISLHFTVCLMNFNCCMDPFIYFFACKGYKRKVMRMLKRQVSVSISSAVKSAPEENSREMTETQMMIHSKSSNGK
tim10 confirm = TIM10 yeast growth inhibition, confirmed. shares compounds with TIM10 inh. inhibition, % at 10 µM. hit rate 63% among 4,600. AID 463215. S. cerevisiae tim10 strain growth, BacTiter-Glo luminescence, 24 h;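 active means inhibition of yeast growth at or above a set limit in either of two replicates at 10 µM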;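 further: this counterscreen used the strain with wild-type TIM10; 0% = yeast with DMSO and 100% = medium wells lacking yeast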
An asterisk follows results filed as active; nt = not tested or not shown; ! = not active in a repeat.

SMILES | tim10-1 inh | tim23-1 inh | SKKanGAS inh | PfHsp90 set2 | TIM10 inh | EBI2 antag | tim10 confirm
COc1ccc(S(=O)(=O)n2nc(OC(=O)c3ccccc3Br)cc2N)cc1 | 35 | 30 | 13 | 7 | 50* | 0 | 19
CC(C)N(NC(=O)c1cccc2ccccc12)C(C)C | 16 | 12 | 1 | 14 | 3 | 3 | nt
O=C(c1ccc(O)cc1)c1ccc(O)cc1O | -5 | -3 | 7 | -12 | -9 | -3 | nt
Cn1c(SCC(=O)N(Cc2ccccc2)C(C)(C)C)nc2ccccc21 | 33 | 49 | -3 | -16 | 40* | 24 | 24
COc1cccc(C(C)=C2SC(=S)NC2=O)c1 | nt | nt | nt | -80 | nt | 7 | nt
Cc1cc(C(=O)CCl)c(C)n1-c1c(C)n(C)n(-c2ccccc2)c1=O | 9 | 3 | -5 | 13 | 17 | -15 | nt
CCOC(=O)/C(C#N)=C/c1cc2ccccc2nc1N1CCCCC1 | 30 | 23 | -4 | -1 | 12 | -6 | nt
CCOc1ccc(S(=O)(=O)Nc2cccc(C(=O)NCCCn3ccnc3)c2)cc1 | -8 | 0 | nt | 36 | -27 | -1 | nt
CC(C)Oc1ccc(C(=O)Nc2ccc(N(C)C)cc2)cc1 | 15 | 24 | 3 | 9 | 50* | 29 | -22
O=S1(=O)C=C(Oc2ccc3ccccc3c2)c2ccccc21 | 28 | 38 | 9 | 23 | 42* | -8 | 42*
COc1ccc(N=Nc2nc(-c3ccccc3)c(-c3ccccc3)[nH]2)cc1 | 32 | 34 | 20 | -23 | 41* | 35 | 8
Cc1onc(-c2ccccc2Cl)c1C(=O)N1CCCCC1 | 4 | 9 | 0 | 0 | 15 | -9 | nt
COc1ccc(NC(=O)c2cc3c(-c4ccc(OC)c(OC)c4)nn(C)c3s2)cc1OC | 34 | 35 | 38 | -30 | 40* | -5 | 27*
CCOC(=O)c1c(NC(=O)COC(=O)CNC(=O)c2ccc(Cl)cc2Cl)sc(C(=O)N(C)C)c1C | 24 | 2 | -3 | nt | 9 | -17 | nt
COC(=O)C[C@H]1C[C@H]2c3cc(NS(=O)(=O)c4ccc(OC)cc4)ccc3O[C@H]2[C@H](CO)O1 | nt | nt | nt | nt | nt | -8 | nt
CCCOc1cccc(C(=O)NC(=S)Nc2cccc(C(F)(F)F)c2)c1 | 17 | 23 | -6 | -8 | 41* | 13 | 17
CCOc1ccc(/C=N/NC(=O)Nc2ccccc2)cc1 | 12 | 13 | 0 | nt | 24 | 18 | nt
O=C(NC(=S)NNC(=O)c1ccccc1O)c1cccc([N+](=O)[O-])c1 | -18 | 20 | 29 | 11 | 42* | -20 | 56*
CCOc1ccc(C2CC(c3ccc(F)cc3)n3ncnc3N2)cc1 (configuration not stated) | 22 | 47 | 4 | -9 | 40* | 3 | 42*
CN(CC(=O)Nc1ccc(F)cc1)C(=O)COC(=O)c1cccc(N(C)C)c1 | -12 | -10 | nt | 5 | -4 | -9 | nt
CCCCCC(=O)Nc1ccc(-c2csc(N)n2)cc1 | -5 | 7 | 7 | nt | 43* | 1 | 12
Brc1nnc2n1-c1ccccc1Sc1ccccc1-2 | 21 | 18 | 2 | 3 | -4 | 8 | nt
COc1ccc(NC(=O)/C(C#N)=C/c2ccc(Sc3nncn3C)c([N+](=O)[O-])c2)cc1 | 30 | 47 | -6 | -5 | 54* | -3 | 29
Cc1ccc(C)c(N2CCN(C(=O)C3CCN(S(=O)(=O)c4cccc5nsnc45)CC3)CC2)c1 | 36 | -1 | 7 | -10 | 40* | 12 | 32*
CCCS(=O)(=O)NC(=O)C1(C)CCN(C(=O)COc2ccccc2)C1 (configuration not stated) | nt | nt | nt | nt | nt | -1 | nt
c1ccn2cc(-c3ccc4c(c3)OCCO4)nc2c1 | 19 | 31 | 8 | 40 | 12 | -7 | nt
CCCS(=O)(=O)c1cscc1NC(=O)c1c(-c2c(F)cccc2Cl)noc1C | 20 | 27 | -4 | -32 | 27 | -4 | nt
